Source: ChEMBL document CHEMBL2218924, “A broad activity screen in support of a chemogenomic map for kinase signalling research and drug discovery” (Biochem J, 2013)

Target: Fibroblast growth factor receptor 1 (Homo sapiens) (UniProt P11362)
Conditions: at 1 µM

Fibroblast growth factor receptor 1 (Homo sapiens), sequence (P11362 22-822 limits assumed): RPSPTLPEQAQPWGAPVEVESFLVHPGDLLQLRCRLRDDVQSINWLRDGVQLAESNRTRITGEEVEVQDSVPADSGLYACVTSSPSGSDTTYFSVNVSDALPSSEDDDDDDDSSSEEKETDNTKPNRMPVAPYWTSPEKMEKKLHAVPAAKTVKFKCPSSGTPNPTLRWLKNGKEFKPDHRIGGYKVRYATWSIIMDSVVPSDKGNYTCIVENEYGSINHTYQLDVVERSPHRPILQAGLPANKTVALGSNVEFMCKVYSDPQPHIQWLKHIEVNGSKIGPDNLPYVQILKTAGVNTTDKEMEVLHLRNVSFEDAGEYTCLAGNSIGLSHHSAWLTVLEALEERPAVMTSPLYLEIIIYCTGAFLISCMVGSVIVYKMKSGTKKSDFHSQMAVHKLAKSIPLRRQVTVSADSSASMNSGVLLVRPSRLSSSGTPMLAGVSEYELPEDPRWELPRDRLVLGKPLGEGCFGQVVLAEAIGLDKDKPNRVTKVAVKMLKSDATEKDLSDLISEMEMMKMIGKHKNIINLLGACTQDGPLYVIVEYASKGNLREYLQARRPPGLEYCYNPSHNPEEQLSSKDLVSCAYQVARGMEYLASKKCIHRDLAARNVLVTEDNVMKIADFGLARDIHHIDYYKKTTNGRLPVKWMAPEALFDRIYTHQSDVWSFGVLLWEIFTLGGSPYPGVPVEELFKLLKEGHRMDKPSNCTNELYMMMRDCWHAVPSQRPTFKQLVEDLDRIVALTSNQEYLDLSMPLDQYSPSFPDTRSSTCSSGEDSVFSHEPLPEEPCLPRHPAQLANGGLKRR

Row | Structure (SMILES) | residual activity [%]
1 | CSc1nc(-c2ccc(F)cc2)c(-c2ccnc(NC(C)c3ccccc3)c2)[nH]1 (centres undefined) | 126
2 | O=c1c(-c2ccc(F)cc2)c(-c2ccncc2)[nH]n1-c1ccc(Cl)cc1 | 127
3 | COc1ccc(COc2ccc(Cc3cnc(N)nc3N)cc2OC)cc1 | 112
4 | COc1ccc2c(c1)c(C1=C(c3c[nH]c4ccccc34)C(=O)NC1=O)cn2CCCN(C)C | 38
5 | COc1ccc(CNC(=O)Nc2ncc([N+](=O)[O-])s2)cc1 | 102
6 | O=C1NC(=O)C(c2cn(CCCO)c3ncccc23)=C1c1cnccn1 | 80
7 | O=C1Cc2c([nH]c3ccc([N+](=O)[O-])cc23)-c2ccccc2N1 | 74
8 | N#Cc1c(NC(=O)c2cccc3ccccc23)sc2c1CCCC2 | 128
9 | Fc1ccc(-c2nc3n(c2-c2ccncc2)CCS3)cc1 | 137

Target: Fibroblast growth factor receptor 1 (Homo sapiens) (UniProt P11362)
Conditions: at 10 µM

Row | Structure (SMILES) | residual activity [%]
10 | O=c1cc(N2CCOCC2)oc2c(-c3ccccc3)cccc12 | 81
11 | CSc1nc(-c2ccc(F)cc2)c(-c2ccnc(NC(C)c3ccccc3)c2)[nH]1 (centres undefined) | 53
12 | O=c1c(-c2ccc(F)cc2)c(-c2ccncc2)[nH]n1-c1ccc(Cl)cc1 | 40
13 | O=C(NC(NC(=S)Nc1ccc(F)c([N+](=O)[O-])c1)C(Cl)(Cl)Cl)C(c1ccccc1)c1ccccc1 (centres undefined) | 59
14 | CN([C@@H](Cc1ccc(OS(=O)(=O)c2cccc3cnccc23)cc1)C(=O)N1CCN(c2ccccc2)CC1)S(=O)(=O)c1cccc2cnccc12 | 58
15 | COc1ccc2c(c1)c(C1=C(c3c[nH]c4ccccc34)C(=O)NC1=O)cn2CCCN(C)C | 3
16 | COc1ccc(CNC(=O)Nc2ncc([N+](=O)[O-])s2)cc1 | 77
17 | O=C1NC(=O)C(c2cn(CCCO)c3ncccc23)=C1c1cnccn1 | 68
18 | O=C1Cc2c([nH]c3ccc([N+](=O)[O-])cc23)-c2ccccc2N1 | 59
19 | N#Cc1c(NC(=O)c2cccc3ccccc23)sc2c1CCCC2 | 88
20 | O=S(=O)(NCCNC/C=C/c1ccc(Br)cc1)c1cccc2cnccc12 | 35
21 | O=S(=O)(c1cccc2cnccc12)N1CCCNCC1 | 81
22 | COc1cc2ncnc(Nc3cccc(Cl)c3)c2cc1OC | 32

Target: Fibroblast growth factor receptor 2 (Homo sapiens) (UniProt P21802)
Sequence (P21802 22-821 limits assumed): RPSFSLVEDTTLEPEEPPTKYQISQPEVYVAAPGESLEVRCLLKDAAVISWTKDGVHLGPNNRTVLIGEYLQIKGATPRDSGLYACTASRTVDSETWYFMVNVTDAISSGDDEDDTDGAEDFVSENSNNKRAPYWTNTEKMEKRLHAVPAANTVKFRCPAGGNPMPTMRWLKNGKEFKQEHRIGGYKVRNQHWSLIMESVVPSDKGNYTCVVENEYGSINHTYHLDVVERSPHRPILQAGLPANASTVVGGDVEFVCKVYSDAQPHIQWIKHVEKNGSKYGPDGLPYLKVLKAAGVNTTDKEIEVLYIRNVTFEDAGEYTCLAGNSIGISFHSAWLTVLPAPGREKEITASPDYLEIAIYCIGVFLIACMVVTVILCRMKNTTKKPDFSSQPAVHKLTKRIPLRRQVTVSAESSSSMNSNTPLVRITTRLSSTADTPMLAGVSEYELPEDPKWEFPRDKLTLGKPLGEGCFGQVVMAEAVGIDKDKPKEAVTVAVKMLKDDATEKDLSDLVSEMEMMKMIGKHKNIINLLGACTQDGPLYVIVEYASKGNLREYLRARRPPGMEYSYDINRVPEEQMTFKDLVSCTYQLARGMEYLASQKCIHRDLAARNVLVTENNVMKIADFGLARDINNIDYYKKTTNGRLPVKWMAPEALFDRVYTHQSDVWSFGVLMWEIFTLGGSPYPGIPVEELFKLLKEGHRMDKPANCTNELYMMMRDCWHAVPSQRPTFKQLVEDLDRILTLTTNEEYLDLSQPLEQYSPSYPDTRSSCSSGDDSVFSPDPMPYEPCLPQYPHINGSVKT
Conditions: at 1 µM

Row | Structure (SMILES) | residual activity [%]
23 | Nc1n[nH]c2nc3ccccc3nc12 | 122
24 | CSc1nc(-c2ccc(F)cc2)c(-c2ccnc(NC(C)c3ccccc3)c2)[nH]1 (centres undefined) | 87
25 | O=C(CCCc1ccc(-c2ccccc2F)cc1)Nc1ccc(O)cc1 | 99
26 | COc1ccc(COc2ccc(Cc3cnc(N)nc3N)cc2OC)cc1 | 112
27 | COc1ccc2c(c1)c(C1=C(c3c[nH]c4ccccc34)C(=O)NC1=O)cn2CCCN(C)C | 72
28 | CCCC(=O)Oc1ccc2[nH]c(C(=O)c3cc4ccccc4[nH]3)cc2c1 | 97
29 | COc1ccc(CNC(=O)Nc2ncc([N+](=O)[O-])s2)cc1 | 100
30 | O=C1NC(=O)C(c2cn(CCCO)c3ncccc23)=C1c1cnccn1 | 91
31 | Nc1ncnc2[nH]nc(Nc3ccc(F)cc3)c12 | 91
32 | N#C/C(=C1/Nc2ccccc2S1)c1ccnc(NCCc2cccnc2)n1 | 100
33 | COc1cc2nccc(Oc3ccc(NC(=O)Nc4cc(C)on4)c(Cl)c3)c2cc1OC | 25
34 | Nc1nc(Nc2ccc(S(N)(=O)=O)cc2)nn1C(=O)c1c(F)cccc1F | 36
35 | NC(=O)c1ccc(-c2nc(-c3ccc4c(c3)OCCO4)c(-c3ccccn3)[nH]2)cc1 | 117
36 | O=C1Nc2ccccc2/C1=C\c1c(Cl)[nH]c2ccccc12 | 119
37 | COc1cc2ncnc(Nc3cccc(Cl)c3)c2cc1OC | 101
38 | CC(C)[C@H](CO)Nc1nc(Nc2cc(N)cc(Cl)c2)c2ncn(C(C)C)c2n1 | 84
39 | N#C/C(=C\c1ccc(O)c(O)c1)C(=O)NCc1ccccc1 | 103
40 | CCOc1nc(NC(=O)Cc2cc(OC)ccc2OC)cc(N)c1C#N | 100

Target: Fibroblast growth factor receptor 2 (Homo sapiens) (UniProt P21802)
Conditions: at 10 µM

Row | Structure (SMILES) | residual activity [%]
41 | Nc1n[nH]c2nc3ccccc3nc12 | 84
42 | CSc1nc(-c2ccc(F)cc2)c(-c2ccnc(NC(C)c3ccccc3)c2)[nH]1 (centres undefined) | 68
43 | O=C(O)/C=C/c1cc(Br)c(Br)c(Br)c1Br | 94
44 | O=C(CCCc1ccc(-c2ccccc2F)cc1)Nc1ccc(O)cc1 | 99
45 | O=C(NC(NC(=S)Nc1ccc(F)c([N+](=O)[O-])c1)C(Cl)(Cl)Cl)C(c1ccccc1)c1ccccc1 (centres undefined) | 73
46 | COc1ccc(COc2ccc(Cc3cnc(N)nc3N)cc2OC)cc1 | 76
47 | COc1ccc2c(c1)c(C1=C(c3c[nH]c4ccccc34)C(=O)NC1=O)cn2CCCN(C)C | 18
48 | CCCC(=O)Oc1ccc2[nH]c(C(=O)c3cc4ccccc4[nH]3)cc2c1 | 108
49 | COc1ccc(CNC(=O)Nc2ncc([N+](=O)[O-])s2)cc1 | 78
50 | O=C1NC(=O)C(c2cn(CCCO)c3ncccc23)=C1c1cnccn1 | 81
51 | Nc1ncnc2[nH]nc(Nc3ccc(F)cc3)c12 | 60
52 | N#C/C(=C1/Nc2ccccc2S1)c1ccnc(NCCc2cccnc2)n1 | 45
53 | COc1cc2nccc(Oc3ccc(NC(=O)Nc4cc(C)on4)c(Cl)c3)c2cc1OC | 5
54 | Nc1nc(Nc2ccc(S(N)(=O)=O)cc2)nn1C(=O)c1c(F)cccc1F | 7
55 | NC(=O)c1ccc(-c2nc(-c3ccc4c(c3)OCCO4)c(-c3ccccn3)[nH]2)cc1 | 82
56 | O=C1Nc2ccccc2/C1=C\c1c(Cl)[nH]c2ccccc12 | 79
57 | COc1cc2ncnc(Nc3cccc(Cl)c3)c2cc1OC | 66
58 | CC(C)[C@H](CO)Nc1nc(Nc2cc(N)cc(Cl)c2)c2ncn(C(C)C)c2n1 | 22
59 | N#C/C(=C\c1ccc(O)c(O)c1)C(=O)NCc1ccccc1 | 120
